{
  "source": "PubChem BioAssay (Tox21)",
  "note": "Values joined by “and” are separate entries in the source; they are usually repeats but may differ in a detail not shown here. Identical values can stand only once. Results filed as inconclusive are left out. A call without a number means that no potency is given here. Active and inactive are the calls of the source. The call rests on the fitted dose curve. Potency means the concentration at half of the fitted maximal effect.",
  "data": [
    {"assay": "qHTS assay to identify small molecule antagonists of the sonic hedgehog signaling (Shh) pathway (AID 1259369); further: nearly all actives have a fitted effect of over 45% in size", "details": "NIH/3T3 Gli1-Luc reporter, Shh antagonist, luminescence 24 h; series mostly up to 92.4 µM", "from_the_text": "U.S. Tox21 Program National Center for Advancing Translational Sciences [NCATS] NIH Chemical Genomics Center [NCGC] U.S. Environmental Protection Agency [EPA] National Institutes of Environmental Health Sciences [NIEHS] National Toxicology Program [NTP] U.S. Food and Drug Administration [FDA] Tox21 Assay Overview: The sonic hedgehog (Shh) pathway is essential for normal embryonic development. Dysregulation of the Shh pathway can cause severe developmental defects in organs. Therefore chemicals that interfere with the pathway are potential developmental toxicants. A cell line designated 3T3Gli1-Luc (DMB/OARSA/CFSAN/FDA, Laurel, MD), a NIH/3T3 derived clone containing stably integrated Gli1-Luc reporter is used to detect chemical interference of the Shh pathway, by changes in the expression of the firefly Luc gene under the control of the Gli1 transcriptional response element. This cell line was used to screen Tox21 libraries for identifying and prioritizing the potential developmental toxicants that interfere Shh pathway. Conditioned medium-stimulated mode was used to screen for chemicals inhibiting Shh signaling.\nTox21 Assay Protocol Summary: 3T3 Gli1-Luc cells were dispensed at 2,000 per well in 5uL of culture medium into white solid bottom 1536-well plates (Greiner Bio-One, Monroe, NC) using a Multidrop Combi (Thermo Scientific, Waltham, MA) dispenser. The assay plates were incubated at 37 C and 5% CO2 for 4hr, and then 23nL of compounds dissolved in DMSO and positive control were transferred using a Pintool station (Wako, San Diego, CA). The compound transfer was followed by the addition of 1ul conditioned medium or assay buffer using two separate tips of Flying Reagent Dispenser (FRD, Aurora Discovery, San Diego, CA). The assay plates were incubated at 37C and 5% CO2 for 24hr. For luciferase read, 4uL of Amplite Luciferase reporter gene assay reagent (AAT Bioquest, Inc. Sunnyvale, CA) was added to each well of the assay plates using FRD and incubated at room temperature for 30min. The luminescence signal was measured using a ViewLux plate reader (Perkin Elmer, Shelton, CT).", "values": [
      {"compound": "CON(C)C(=O)Nc1ccc(Br)cc1", "Potency": "inactive"},
      {"compound": "CCC(=O)c1ccc(Cl)cc1", "Potency": "inactive"},
      {"compound": "CCCN1CCC[C@@H]2Cc3[nH]ncc3C[C@H]21", "Potency": "inactive"},
      {"compound": "C[N+]1(C)CCCCC1", "Potency": "inactive"},
      {"compound": "ClC1=C(Cl)C2(Cl)C(CBr)CC1(Cl)C2(Cl)Cl", "note": "(stereo not given)", "Potency": "inactive"},
      {"compound": "CCOC1Oc2ccc(OS(C)(=O)=O)cc2C1(C)C", "note": "(stereo not given)", "Potency": "inactive"},
      {"compound": "CC(Cc1ccccc1)NCCCCl", "note": "(stereo not given)", "Potency": "inactive"},
      {"compound": "CC(C)(N)Cc1ccccc1Cl", "Potency": "inactive"},
      {"compound": "CN(C)C1CCCCC1", "Potency": "inactive"},
      {"compound": "ClCC1CO1", "note": "(stereo not given)", "Potency": "inactive"},
      {"compound": "CCN(CC)C1CCCCC1", "Potency": "inactive"},
      {"compound": "CC(O)CCl", "note": "(stereo not given)", "Potency": "inactive"},
      {"compound": "O=C(O)C(Br)(Br)Br", "Potency": "inactive"},
      {"compound": "NNCc1ccccc1", "Potency": "inactive"},
      {"compound": "ClCCCCCCCl", "Potency": "inactive"},
      {"compound": "CS(=O)(=O)Cl", "Potency": "inactive"},
      {"compound": "CNC(=O)O/N=C(/CSC)C(C)(C)C", "Potency": "inactive"},
      {"compound": "C1CN2CCC1CC2", "Potency": "inactive"},
      {"compound": "CCOP(=O)(CN(CCO)CCO)OCC", "Potency": "inactive"},
      {"compound": "CCOP(=S)(OCC)SCCl", "Potency": "inactive"},
      {"compound": "O=C(Cl)C(Cl)Cl", "Potency": "inactive"},
      {"compound": "O=[N+]([O-])CCO", "Potency": "inactive"},
      {"compound": "CCC1(c2ccccc2)C(=O)N(COC)C(=O)N(COC)C1=O", "Potency": "inactive"},
      {"compound": "CN(C)CCN(C)C", "Potency": "inactive"},
      {"compound": "CC(C)(C)c1cc(O)ccc1O", "Potency": "7.7 µM (active) and 3.86 µM (active)"},
      {"compound": "BrCC1CO1", "note": "(stereo not given)", "Potency": "inactive"},
      {"compound": "CC(C)NCC(O)c1ccc([N+](=O)[O-])cc1", "note": "(stereo not given)", "Potency": "inactive"},
      {"compound": "CCNP(=S)(OC)O/C(C)=C/C(=O)OC(C)C", "note": "(stereo not given)", "Potency": "inactive"},
      {"compound": "CCOC(=O)NC(C)(C)Cc1ccc(Cl)cc1", "Potency": "inactive"},
      {"compound": "NC(=O)OCCCc1ccccc1", "Potency": "inactive"},
      {"compound": "S=C=S", "Potency": "inactive"},
      {"compound": "CN1C(=O)COc2c(C(=O)NC3CN4CCC3CC4)cc(Cl)cc21", "note": "(stereo not given)", "Potency": "inactive"},
      {"compound": "Cc1ccc(-c2nc3ccc(C)cn3c2CC(=O)N(C)C)cc1", "Potency": "inactive"},
      {"compound": "C(COCC1CO1)OCC1CO1", "note": "(stereo not given)", "Potency": "34.4 µM (active)"},
      {"compound": "CCN[C@@H](C)Cc1ccccc1", "Potency": "inactive"},
      {"compound": "CCOP(=S)(OCC)Oc1ccc(Cl)cc1Cl", "Potency": "inactive"},
      {"compound": "O=C(O)c1c(Cl)ccc2cc(Cl)cnc12", "Potency": "inactive"},
      {"compound": "O=C(Cl)c1ccccc1", "Potency": "inactive"},
      {"compound": "C#CC(C)(C)O", "Potency": "inactive"},
      {"compound": "CCCC(C)C1(CC)C(=O)N=C(S)NC1=O", "note": "(stereo not given)", "Potency": "inactive"}
    ]}
  ]
}
